Source: PubChem BioAssay AID493240 (Broad Institute, 2011)
Out of some 1,300 compounds screened, about 270 (21%) were called active. How the calls were made is not given here. The list is a sample of the results. Entries with a potency or affinity are not part of this list.

Experiment: SK-MEL-5 parental cell viability loss, dose response, orthogonal assay for MITF inhibitor project, CellTiter-Glo, cherry-picked, set 3 (AID 493240)
Conditions: SK-MEL-5 viability, ATP luminescence (CellTiter-Glo), 24 h; series mostly up to 35 µM

| Compound | outcome |
| --- | --- |
| COC(=O)[C@@H]1C[C@]2(OC(=O)c3ccccc3)C=CC(=O)C[C@@H]2N1C(=O)OCc1ccccc1 | inactive |
| Cc1occc1C(=O)N/N=C/c1ccc(OCc2ccccc2)cc1 | inactive |
| CC(=O)SC(C[N+](=O)[O-])c1cn(C(C)=O)c2ccccc12 (centres undefined) | inactive |
| Cc1ccc(-c2cn3nc(C)c(C)nc3n2)cc1 | inactive |
| O=C(Nc1ccc(-c2nc3ncccc3o2)cc1)c1ccc([N+](=O)[O-])o1 | inactive |
| NC(=O)c1cc([N+](=O)[O-])ccc1NCc1ccc(N)cc1 | inactive |
| COc1ccc(-c2csc(Nc3ccccn3)n2)cc1OC | inactive |
| CC1CCN(C(=O)c2cc3ccccc3o2)CC1 | inactive |
| c1ccc(-c2cn3nc4c(nc3n2)CCCC4)cc1 | inactive |
| Cc1ccc(S(=O)(=O)CC(CN2CCCCC2)N2CCCCC2)cc1 (centres undefined) | inactive |
| O=S(=O)(CC(CN1CCCCC1)N1CCCCC1)c1ccc2ccccc2c1 (centres undefined) | inactive |
| O=C(Nc1ccccc1F)C(=O)Nc1cccc2ccccc12 | inactive |
| c1ccc(-n2ncc3c(NCc4cccs4)ncnc32)cc1 | inactive |
| COc1cccc(/C=N/Nc2ncnc3c2ncn3Cc2ccccc2)c1O | inactive |
| COc1cccc(C(=O)Nc2ccc3c(cc2=O)[C@@H](NC(C)=O)CCc2cc(OC)c(OC)c(OC)c2-3)c1 | inactive |
| CCc1nc2oc3ccc(C)cc3c(=O)c2cc1C(=O)OC | inactive |
| O=C(COC(=O)c1ccc(F)c([N+](=O)[O-])c1)NC(=O)NCc1ccccc1 | inactive |
| CCC(=O)Nc1cc(C(=O)OCC(=O)c2ccccc2Cl)ccc1C | inactive |
| CNC(=O)COC(=O)c1ccccc1C(=O)c1ccc(Cl)c([N+](=O)[O-])c1 | inactive |
| Cc1cc(C(=O)O/N=C(\N)c2ccncc2)ccc1[N+](=O)[O-] | inactive |
| O=C(COC(=O)c1ccccc1C(=O)c1ccc(Cl)c([N+](=O)[O-])c1)NC1CC1 | inactive |
| CCCNC(=O)COC(=O)c1ccccc1C(=O)c1ccc(Cl)c([N+](=O)[O-])c1 | inactive |
| CC(=O)OCCNc1cc(Sc2nc3ccccc3[nH]2)c2nonc2c1[N+](=O)[O-] | inactive |

| Compound | outcome |
| --- | --- |
| CNc1oc(/C=C/c2cccc(OC)c2)nc1C#N | inactive |
| Cc1ccc2oc(Nc3nc(C)c(C)c(C)n3)nc2c1 | inactive |
| Cc1ccc2nc(-c3cccnc3)oc2c1 | inactive |
| CC(C)c1ccc(/C=N/Nc2ccc(C(=O)O)cc2)cc1 | inactive |
| O=C(NCc1csc(-c2cccs2)n1)C1CCC1 | inactive |
| CCOc1ccc2nc(NC(=O)Cc3cccs3)sc2c1 | inactive |
| CC(C)S(=O)(=O)c1csc(C(=O)Nc2ccc(F)cc2)c1N | inactive |
| C=CCN=C1NN=C(c2ccc3c(c2)OCCO3)CS1 | inactive |
| C=CCn1c(C)cc(C2=NNC(=NC(C)(C)C)SC2)c1C | inactive |
| O=C(NC1CC1)C1CCN(S(=O)(=O)c2ccc(Cl)c([N+](=O)[O-])c2)CC1 | inactive |
| CC(C)CN=C(NS(=O)(=O)c1ccccc1)C(Cl)(Cl)Cl | inactive |
| O=C(CN1CCCCC1)Nc1scc2c1c(=O)oc1ccccc12 | inactive |
| CN1CCN(c2ccccc2NC(=O)c2ccc([N+](=O)[O-])o2)CC1 | inactive |
| CC(C)C(=O)N1CCN(c2ccc(NC(=O)c3ccc([N+](=O)[O-])o3)cc2)CC1 | inactive |
| CCN1CCN(/C=N/c2nc3c(s2)CCCC3)CC1 | inactive |
| Oc1ccc(-c2nnc(SCC3CCCCC3)o2)cc1 | inactive |
| CC(=NNC(=S)N1CCN(c2ccccn2)CC1)c1nccs1 | inactive |
| O=C1CN(c2ccccc2)C(=S)N1C(=O)c1ccc(Br)cc1 | inactive |
| COc1ccc(C(=O)CN2Cc3ccccc3C2=N)cc1 | inactive |
| O=C(COC(=O)CCN1C(=O)/C(=C\C=C\c2ccccc2)SC1=S)Nc1cc(F)ccc1F | inactive |
| COc1cc(C(=O)Oc2c(CN3CCOCC3)cc(Cl)c3cccnc23)cc(OC)c1OC | inactive |
| C/C(=N\NC(=O)COc1ccccc1-c1ccccc1)c1ccccn1 | inactive |
| CCOC(=O)COc1ccc2ccccc2c1/C=C/[N+](=O)[O-] | inactive |

| Compound | outcome |
| --- | --- |
| O=C(/C=C/c1ccc([N+](=O)[O-])s1)N1CCCCC1 | inactive |
| O=C(Nc1ccc(Cl)cc1)N1CC=CCC1 | inactive |
| NC(=O)c1c(NC(=O)c2cccnc2)sc2c1CCCCC2 | inactive |
| O=C(N/N=C/c1cc([N+](=O)[O-])ccc1N1CCNCC1)c1ccc([N+](=O)[O-])cc1 | inactive |
| OCC1CCCC(n2cnc3c(=S)nc[nH]c32)O1 (centres undefined) | inactive |
| CN(C)CCNC(=O)COc1ccc(C23CC4CC(CC(C4)C2)C3)cc1 | inactive |
| O=C(CSc1ccc(Cl)cc1)NC1CCCC1 | inactive |
| Cc1cc(C=C2C(=O)c3ccccc3C2=O)c(C)n1-c1ccccc1 | inactive |
| N#CC1=C(c2ccccc2)/C(=C/c2ccccc2)OC1=O | inactive |
| Cc1ccccc1-n1ncc2c([N+](=O)[O-])cc([N+](=O)[O-])cc21 | inactive |
| Cc1cc2oc(=O)cc(C)c2cc1NC(=O)CCC(=O)O | inactive |
| Cn1c(SC2=CS(=O)(=O)c3ccccc32)nc2ccccc21 | inactive |
| COc1ccc(C(=O)NC(=O)Nc2cc(C)ccn2)cc1 | inactive |
| Cc1cnn(C(=S)NCCc2ccccc2)c1 | inactive |
| Cc1cc(NCCCn2ccnc2)n2ncc(-c3ccccc3)c2n1 | inactive |
| CC(=O)c1ccc(N/C=C/C(=O)c2ccc(Br)cc2)cc1 | inactive |
| COc1ccc(C(=O)N/N=C/c2cc(Br)ccc2O)cc1OC | inactive |
| CCOc1cc(/C=C(/C#N)c2ccc(Cl)cc2)cc(Cl)c1OCC(=O)O | inactive |
| O=[N+]([O-])c1ccc(N/N=C/C=C/c2ccco2)cc1 | inactive |
| Cc1ccccc1C(=O)N1CCN(c2ccc(NC(=O)c3ccc([N+](=O)[O-])o3)cc2)CC1 | inactive |
| CCC(=O)N1CCN(c2ccc(NC(=O)c3ccc([N+](=O)[O-])o3)cc2)CC1 | inactive |
| O=C(Nc1ccc(N2CCN(C(=O)c3ccc(Cl)cc3)CC2)cc1)c1ccc([N+](=O)[O-])o1 | inactive |
| CS(=O)(=O)N1CCN(c2ccc(NC(=O)c3ccc([N+](=O)[O-])o3)cc2)CC1 | inactive |

| Compound | outcome |
| --- | --- |
| CC(C)(C)c1ccc(C(=O)Nc2ccc(CC(=O)O)cc2)o1 | inactive |
| Cn1c(COc2ccccc2Br)nc2ccccc21 | inactive |
| C[C@H]1CCC[C@]2(C)C[C@H]3OC(=O)C(CN4CCCCCC4)[C@H]3C=C12 (some centres undefined) | inactive |
| COc1ccc(NC(=O)c2cc3ccccc3[nH]2)cc1 | inactive |
| O=C(NCc1ccco1)c1ccc(COCC(F)(F)F)cc1 | inactive |
| COc1cc2nc(SCC(=O)NCc3ccco3)n(Cc3ccc(Cl)cc3)c(=O)c2cc1OC | inactive |
| CCN(C(=O)c1ccco1)c1nc(-c2ccc(OC)cc2)cs1 | inactive |
| CCOCCCNC(=O)/C(C#N)=C/c1ccc([N+](=O)[O-])o1 | inactive |
| CC1CC(C)CN(C(=O)/C=C/c2ccc([N+](=O)[O-])s2)C1 (centres undefined) | inactive |
| COc1ccc(C(=O)C(CN2CCOCC2)c2ccccc2)cc1 (centres undefined) | inactive |
| COc1ccc(C(=O)CCNc2ccc(F)cc2)cc1 | inactive |
| COc1ccc(C(=O)C(CN2CCCC2)c2ccccc2)cc1 (centres undefined) | inactive |
| CCNC(=O)CC1C(=O)N(c2ccc(F)cc2)C(=O)N1CCc1ccc(OC)cc1 (centres undefined) | inactive |
| CC(C)(C)c1ccc(-c2cc(N)n[nH]2)cc1 | inactive |
| O=C(Nc1ccc(Cl)cc1)C1C2CCCCC21 (centres undefined) | inactive |
| CCOC(=O)N1C(=O)[C@@](CC)(c2ccccc2)N1C(=O)OCC | inactive |
| O=S1(=O)CCC(NC(=S)SCc2ccccc2Br)C1 (centres undefined) | inactive |
| O=C(CSCC(=O)Nc1ccccc1)N/N=C/c1c(O)ccc2ccccc12 | inactive |
| CCOC(=O)c1cn2nc(Oc3ccccc3)ccc2n1 | inactive |
| COc1ccc(/C=C2\SC(=S)N(CCCC(=O)NNC(=O)c3ccccc3O)C2=O)cc1 | inactive |
| CN(C)CCNc1ccc2nnn3c4ccc(O)cc4c(=O)c1c23 | inactive |
| O=C(Nc1ccccc1Cl)Nc1cccc2cccnc12 | inactive |
| COc1ccc2oc(=N)c(C(=O)Nc3ccccc3Cl)cc2c1 | inactive |

| Compound | outcome |
| --- | --- |
| Cc1cc(C(=O)Nc2cccc(C(=O)O)c2)oc1C | inactive |
| CCSc1nc2c(cnn2-c2ccccc2)c(=O)n1N | inactive |
| O=C(O)c1cccc(N/N=C/c2ccc(OC(F)(F)F)cc2)c1 | inactive |
| COc1cc(C2C(C#N)=C(N)Oc3cc4c(cc32)OCO4)cc(OC)c1OC (centres undefined) | inactive |
| Clc1ccc(-c2c[n+](Cc3cccc(Cl)c3)c3n2CCC3)cc1 | inactive |
| O=C(C[n+]1cc(-c2ccc(F)cc2)n2c1CCC2)c1cccs1 | inactive |
| Nc1ccc(-c2nc3c(Cl)cc(N)cc3[nH]2)cc1 | inactive |
| C=CCSC(=S)NC1CCS(=O)(=O)C1 (centres undefined) | inactive |
| C/C(=N\NC(=O)C(C)Oc1ccc([N+](=O)[O-])cc1)c1ccccn1 (centres undefined) | inactive |
| O=C(/C=C/c1ccc([N+](=O)[O-])s1)N1CCCC1 | inactive |
| COc1ccc(NC(=O)c2cc(F)cc(F)c2)cc1Cl | inactive |
| COc1ccc(C(=O)Nc2ccc3ccccc3c2)cc1OC | inactive |
| COc1ccc(NC(=O)c2scc(S(=O)(=O)C(C)C)c2N)cc1 | inactive |
| O=C(/C=C/c1ccccc1)Nc1cccc(C(=O)O)c1 | inactive |
| O=C(Nc1ccccc1F)c1ccc2c(c1)OCO2 | inactive |
| Cc1cccc(OCC(=O)Nc2cccc(O)c2)c1 | inactive |
| CC1(C)Cc2c(sc(NC(=O)Nc3ccccc3)c2C(N)=O)CO1 | inactive |
| COc1cccc(/C=N/Nc2nc3ccccc3[nH]2)c1OC | inactive |
| O=C(Nc1ccc(-c2cn3c(n2)SCC3)cc1)c1ccco1 | inactive |
| NNC(=O)c1cc2ccccc2cc1O | inactive |
| CN(CC(=O)N1CCCCCC1)S(=O)(=O)c1ccccc1 | inactive |
| COC(=O)C1=C(CN2CCCc3ccccc32)NC(=O)NC1c1ccc(F)cc1 (centres undefined) | inactive |
